Reference: PubChem BioAssay (NCI)
Several values for one entry are separate records, joined by “and”; a condition that tells them apart may be missing. Identical values can stand only once. Compounds without any hit were thinned out: in the full panel of roughly 79,000, 15% have a hit. Values without a mark were called inactive. Activity calls are given as the source filed them. Cut-off read from the data, not from the text of the source: active = growth inhibition above about 70%; inactive = the rest.

Assays:
[1] = NCI Yeast Anticancer Drug Screen. Data for the rad50 strain (AID 155);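 note: 0% = growth of vehicle-only cultures of the same strain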; details: S. cerevisiae rad50 strain growth inhibition, active compounds read high
Method in brief: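 Cells are treated with compound, grown, and their growth is then scored against vehicle-only cultures of the same repair-deficient yeast strain.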

[2] = NCI Yeast Anticancer Drug Screen. Data for the mec2-1 strain (AID 157); details: S. cerevisiae mec2-1 strain, active compounds read high
Method in brief: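 Using mec2-1 yeast: add compound, measure growth, express inhibition versus vehicle-treated cultures.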

[3] = NCI Yeast Anticancer Drug Screen. Data for the sgs1 mgt1 strain (AID 161);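 note: 0% = growth of cultures given vehicle only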; details: S. cerevisiae sgs1 mgt1 strain, active compounds read high
Method in brief: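 This yeast growth screen uses a strain with defined DNA-repair lesions; compound-treated growth is compared with vehicle-treated growth.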

[4] = NCI Yeast Anticancer Drug Screen. Data for the cln2 rad14 strain (AID 165);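 note: 0% = growth equal to vehicle treated cultures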; details: S. cerevisiae cln2 rad14 strain, active compounds read high
Method in brief: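 Yeast strain cln2 rad14, bearing defects in cell cycle control and DNA repair, serves as the test system; values reflect growth inhibition compared with vehicle.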

[5] = NCI Yeast Anticancer Drug Screen. Data for the bub3 strain (AID 167); details: S. cerevisiae bub3 mutant strain, active compounds read high
Method in brief: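 Part of a panel of yeast mutants defective in DNA damage repair or cell cycle regulation. Each strain is grown with compound, and inhibition is calculated relative to solvent-treated cultures.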

[6] = NCI Yeast Anticancer Drug Screen. Data for the mlh1 rad18 strain (AID 175); details: S. cerevisiae mlh1 rad18 strain growth inhibition, active compounds read high
Method in brief: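 Steps: expose repair-defective yeast to compound; measure growth; express inhibition against vehicle-treated controls.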

[7] = at 5.0 µM (retest, dose inferred, filed as 0.5)
[8] = at 50.0 µM (retest, dose inferred, filed as 5.0)

c1ccc(CCNCc2ccccc2)cc1
growth inhibition [1, 7]: -2%
growth inhibition [1, 8]: 3%
growth inhibition ([1]; at 50.0 µM): -2.35% and 6.05%
growth inhibition [2, 7]: -2%
growth inhibition [2, 8]: 2%
growth inhibition ([2]; at 50.0 µM): 6.45% and 3.8%
growth inhibition [3, 7]: -4%
growth inhibition [3, 8]: 0%
growth inhibition ([3]; at 50.0 µM): -7.05% and -3.9%
growth inhibition [4, 7]: 0%
growth inhibition [4, 8]: 4%
growth inhibition ([4]; at 50.0 µM): 54% and -3.45%
growth inhibition [5, 7]: 5%
growth inhibition [5, 8]: 4%
growth inhibition ([5]; at 50.0 µM): -7.5% and 16.1%
growth inhibition [6, 7]: 3%
growth inhibition [6, 8]: 6%
growth inhibition ([6]; at 50.0 µM): 0.4% and 3.2%

Cc1cc(C)[n+](CCOc2ccc(/C(=C(/Cl)c3ccccc3)c3ccccc3)cc2)c(C)c1
growth inhibition [1, 7]: 99% (active)
growth inhibition [1, 8]: 99% (active)
growth inhibition ([1]; at 50.0 µM): 91.7% (active)
growth inhibition [2, 7]: 83% (active)
growth inhibition [2, 8]: 83% (active)
growth inhibition ([2]; at 50.0 µM): 91.9% (active)
growth inhibition [3, 7]: 73% (active)
growth inhibition [3, 8]: 73% (active)
growth inhibition ([3]; at 50.0 µM): 92.2% (active)
growth inhibition [4, 7]: 97% (active)
growth inhibition [4, 8]: 97% (active)
growth inhibition ([4]; at 50.0 µM): 91.7% (active)
growth inhibition [5, 7]: 67%
growth inhibition [5, 8]: 67%
growth inhibition ([5]; at 50.0 µM): 90% (active)
growth inhibition [6, 7]: 82% (active)
growth inhibition [6, 8]: 82% (active)
growth inhibition ([6]; at 50.0 µM): 89.8% (active)

CC[CH2][Sn]([F])([F])[CH2]CC
growth inhibition [1, 7]: 20%
growth inhibition [1, 8]: 94% (active)
growth inhibition ([1]; at 50.0 µM): 83% (active)
growth inhibition [2, 7]: 12%
growth inhibition [2, 8]: 97% (active)
growth inhibition ([2]; at 50.0 µM): 87.7% (active)
growth inhibition [3, 7]: 11%
growth inhibition [3, 8]: 94% (active)
growth inhibition ([3]; at 50.0 µM): 84.7% (active)
growth inhibition [4, 7]: 17%
growth inhibition [4, 8]: 91% (active)
growth inhibition ([4]; at 50.0 µM): 83.5% (active)
growth inhibition [5, 7]: 14%
growth inhibition [5, 8]: 96% (active)
growth inhibition ([5]; at 50.0 µM): 81.2% (active)
growth inhibition [6, 7]: 13%
growth inhibition [6, 8]: 95% (active)
growth inhibition ([6]; at 50.0 µM): 86.5% (active)

CC(=O)OC(C)(C)/C=C/C(=O)[C@](C)(O)[C@H]1[C@H](O)C[C@@]2(C)[C@@H]3CC=C4[C@@H](C[C@H](O)[C@H](O)C4(C)C)[C@]3(C)C(=O)C[C@]12C
growth inhibition [1, 7]: 15%
growth inhibition [1, 8]: 98% (active)
growth inhibition ([1]; at 50.0 µM): 92.1% (active)
growth inhibition [2, 7]: 52%
growth inhibition [2, 8]: 99% (active)
growth inhibition ([2]; at 50.0 µM): 93.5% (active)
growth inhibition [3, 7]: 13%
growth inhibition [3, 8]: 98% (active)
growth inhibition ([3]; at 50.0 µM): 93.3% (active)
growth inhibition [4, 7]: 43%
growth inhibition [4, 8]: 98% (active)
growth inhibition ([4]; at 50.0 µM): 91.1% (active)
growth inhibition [5, 7]: 65%
growth inhibition [5, 8]: 99% (active)
growth inhibition ([5]; at 50.0 µM): 91.5% (active)
growth inhibition [6, 7]: 55%
growth inhibition [6, 8]: 98% (active)
growth inhibition ([6]; at 50.0 µM): 91.8% (active)

COC1=CC(C)(C)C=C([Se][Se]C2=CC(C)(C)C=C(OC)C2=O)C1=O
growth inhibition [1, 7]: 82% (active)
growth inhibition [1, 8]: 79% (active)
growth inhibition ([1]; at 50.0 µM): 83.5% (active)
growth inhibition [2, 7]: 83% (active)
growth inhibition [2, 8]: 76% (active)
growth inhibition ([2]; at 50.0 µM): 88.9% (active)
growth inhibition [3, 7]: 86% (active)
growth inhibition [3, 8]: 87% (active)
growth inhibition ([3]; at 50.0 µM): 83% (active)
growth inhibition [4, 7]: 77% (active)
growth inhibition [4, 8]: 75% (active)
growth inhibition ([4]; at 50.0 µM): 68.5%
growth inhibition [5, 7]: 71% (active)
growth inhibition [5, 8]: 61%
growth inhibition ([5]; at 50.0 µM): 64.7%
growth inhibition [6, 7]: 81% (active)
growth inhibition [6, 8]: 79% (active)
growth inhibition ([6]; at 50.0 µM): 85.5% (active)

CCOC(=O)C1C2OC(=O)C(C(=O)C2CN(CCCl)CCCl)C1C1CC=C(CC2=CCC(C3C4C(=O)OC(C(CN(CCCl)CCCl)C4=O)C3C(=O)OCC)CC2)CC1 (configuration not stated)
growth inhibition [1, 7]: 96% (active)
growth inhibition [1, 8]: 97% (active)
growth inhibition ([1]; at 50.0 µM): 53.5%
growth inhibition [2, 7]: 84% (active)
growth inhibition [2, 8]: 99% (active)
growth inhibition ([2]; at 50.0 µM): 57.2%
growth inhibition [3, 7]: 68%
growth inhibition [3, 8]: 96% (active)
growth inhibition ([3]; at 50.0 µM): 57.1%
growth inhibition [4, 7]: 93% (active)
growth inhibition [4, 8]: 96% (active)
growth inhibition ([4]; at 50.0 µM): 54.1%
growth inhibition [5, 7]: 49%
growth inhibition [5, 8]: 97% (active)
growth inhibition ([5]; at 50.0 µM): 49.5%
growth inhibition [6, 7]: 95% (active)
growth inhibition [6, 8]: 98% (active)
growth inhibition ([6]; at 50.0 µM): 65.3%

C[CH2][Sn]([CH2]C)([CH2]C)[O]C(=O)CO
growth inhibition [1, 7]: 9%
growth inhibition [1, 8]: 98% (active)
growth inhibition ([1]; at 50.0 µM): 82.2% (active)
growth inhibition [2, 7]: 10%
growth inhibition [2, 8]: 99% (active)
growth inhibition ([2]; at 50.0 µM): 87% (active)
growth inhibition [3, 7]: 17%
growth inhibition [3, 8]: 98% (active)
growth inhibition ([3]; at 50.0 µM): 86.6% (active)
growth inhibition [4, 7]: -11%
growth inhibition [4, 8]: 93% (active)
growth inhibition ([4]; at 50.0 µM): 55.4%
growth inhibition [5, 7]: 7%
growth inhibition [5, 8]: 98% (active)
growth inhibition ([5]; at 50.0 µM): 86.8% (active)
growth inhibition [6, 7]: 12%
growth inhibition [6, 8]: 98% (active)
growth inhibition ([6]; at 50.0 µM): 84.9% (active)

O=[N+]([O-])C(Br)(Br)CCC(Br)(Br)[N+](=O)[O-]
growth inhibition [1, 7]: 99% (active)
growth inhibition [1, 8]: 99% (active)
growth inhibition ([1]; at 50.0 µM): 99.5% (active)
growth inhibition [2, 7]: 99% (active)
growth inhibition [2, 8]: 100% (active)
growth inhibition ([2]; at 50.0 µM): 99.8% (active)
growth inhibition [3, 7]: 99% (active)
growth inhibition [3, 8]: 99% (active)
growth inhibition ([3]; at 50.0 µM): 52.4%
growth inhibition [4, 7]: 100% (active)
growth inhibition [4, 8]: 99% (active)
growth inhibition ([4]; at 50.0 µM): 81.3% (active)
growth inhibition [5, 7]: 100% (active)
growth inhibition [5, 8]: 100% (active)
growth inhibition ([5]; at 50.0 µM): 99.7% (active)
growth inhibition [6, 7]: 99% (active)
growth inhibition [6, 8]: 99% (active)
growth inhibition ([6]; at 50.0 µM): 99.5% (active)

c1ccc([CH2][Pb]([c]2ccccc2)([c]2ccccc2)[c]2ccccc2)cc1
growth inhibition [1, 7]: 96% (active)
growth inhibition [1, 8]: 96% (active)
growth inhibition ([1]; at 50.0 µM): 97.2% (active)
growth inhibition [2, 7]: 97% (active)
growth inhibition [2, 8]: 99% (active)
growth inhibition ([2]; at 50.0 µM): 99.2% (active)
growth inhibition [3, 7]: 97% (active)
growth inhibition [3, 8]: 98% (active)
growth inhibition ([3]; at 50.0 µM): 98.7% (active)
growth inhibition [4, 7]: 95% (active)
growth inhibition [4, 8]: 95% (active)
growth inhibition ([4]; at 50.0 µM): 98.5% (active)
growth inhibition [5, 7]: 98% (active)
growth inhibition [5, 8]: 97% (active)
growth inhibition ([5]; at 50.0 µM): 99% (active)
growth inhibition [6, 7]: 97% (active)
growth inhibition [6, 8]: 97% (active)
growth inhibition ([6]; at 50.0 µM): 99.2% (active)
